# Laboratory results reported in PubChem BioAssay (EPA / NIEHS).
# Results filed as inconclusive are left out. The source made the active and inactive calls. Rule for the calls: active = hit-call score of the fitted dose curve at least 0.9, where 1 is the maximum; inconclusive = response in the unintended direction; inactive = score below 0.9.
# Biological target: human Vitamin D Receptor (VDR), VDR (gene 7421) (UniProt P11473)
# Test: ATG_VDR_TRANS: Attagene TRANS-FACTORIAL HepG2 Assay for human Vitamin D Receptor (VDR) (AID 2283022)
# Procedure: ATG_TRANS is a cell-based, multiplexed-readout assay that uses HepG2, a human liver cell line, with measurements taken at 24 hours after chemical dosing in a 24-well plate.ATG_VDR_TRANS is one of 30 assay component(s) measured or calculated from the ATG_TRANS assay. It is designed to make measurements of mRNA induction, a form of inducible reporter, as detected with fluorescence intensity signals by Reverse transcription polymerase chain reaction (RT-PCR) and Capillary electrophoresis technology.Data from the assay component ATG_VDR_TRANS was analyzed into 1 assay endpoint. This assay endpoint, ATG_VDR_TRANS, was analyzed in the positive analysis fitting direction relative to DMSO as the negative control and baseline of activity. Using a type of inducible reporter, measures of mRNA for gain-of-signal activity can be used to understand the reporter gene at the transcription factor-level as they relate to the gene VDR. Furthermore, this assay endpoint can be referred to as a primary readout, because this assay has produced multiple assay endpoints where this one serves a reporter gene function. To generalize the intended target to other relatable targets, this assay endpoint is annotated to the nuclear receptor intended target family, where the subfamily is non-steroidal.
# Human liver HepG2 cells are transiently transfected with multiple reporter transcription units (MRTUs) in 6-well plates using FuGene 6 reagent (Roche; 3 ml FuGene/1 mg DNA). The MRTU constructs are regulated by a cis-regulating element (promoter). […] A major difference between the CIS and TRANS system is that in CIS activities of endogenous TFs are measured, whereas the TRANS assay evaluates changes in activities of exogenous, chimeric NR-Gal4 proteins. […] At the end of 24 hour incubation, total RNA was isolated using TriZol reagent (Invitrogen). The isolated RNA is then reverse-transcribed using oligo(dT) primer and Mo-MLV reverse transcriptase (Invitrogen) with DNAse I (Ambion) treatment for 30 min. The one-tenth of the produced cDNA was amplified by PCR using Taq DNA polymerase (Invitrogen) and two reporter sequence-specific primers. The PCR products were fluorescently labeled by primer extension with 6-arboxyfluorescein (6-FAM) 5'-labeled reporter sequence-specific primer (2 min at 95 C, 20 s at 68 C and 10 min at 72 C) and these products were digested with 5U of HpaI (New England Biolabs) for 2h at 37 C. The fragments were purified using Qiaquick PCR columns (Qiagen), analyzed on an ABI 3130xL genetic analyzer (Applied Biosystems) with peak positions identified by using a set of X-rhodamine (ROX)-labeled MapMarker1000 molecular weight standards (BioVentures). The raw capillary electrophoresis data was processed using Attagraph software (Attagene).
# Chain of human Vitamin D Receptor (VDR), VDR (gene 7421) (P11473 whole entry, looked up): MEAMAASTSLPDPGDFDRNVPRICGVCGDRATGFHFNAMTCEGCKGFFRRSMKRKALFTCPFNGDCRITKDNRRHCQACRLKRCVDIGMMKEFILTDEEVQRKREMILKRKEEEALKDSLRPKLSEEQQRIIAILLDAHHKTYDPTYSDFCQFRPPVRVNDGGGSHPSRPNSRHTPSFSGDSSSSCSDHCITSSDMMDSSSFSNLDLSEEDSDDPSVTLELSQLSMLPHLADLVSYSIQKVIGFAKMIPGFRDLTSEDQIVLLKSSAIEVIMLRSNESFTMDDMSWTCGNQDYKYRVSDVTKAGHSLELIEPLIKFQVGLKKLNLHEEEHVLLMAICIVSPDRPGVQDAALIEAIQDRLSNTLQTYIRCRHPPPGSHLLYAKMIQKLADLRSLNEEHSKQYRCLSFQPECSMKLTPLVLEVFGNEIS
row,Structure (SMILES),outcome
1,Clc1ccc(-c2ccccc2)cc1,inactive
2,CCC1CCC(=O)O1 (stereo not given),inactive
3,CCOC(=O)NC(=S)Nc1ccccc1NC(=S)NC(=O)OCC,inactive
4,CCC(=O)c1ccc(Cl)cc1,inactive
5,C[C@]12CC[C@H](O)C[C@H]1CC[C@@H]1[C@@H]2C[C@@H](O)[C@]2(C)[C@@H](C3=CC(=O)OC3)CC[C@]12O,inactive
6,O=S(=O)(c1ccccc1)c1ccccc1,inactive
7,CC1CCCC1.[C-]#[O+].[C-]#[O+].[C-]#[O+].[Mn],inactive
8,CCC[N+](=O)[O-],inactive
9,Nc1ccc(-c2ccc(N)c(N)c2)cc1N,inactive
10,CC(C)(C)C(O)C(Oc1ccc(-c2ccccc2)cc1)n1cncn1 (stereo not given),inactive
11,CSc1nc(N=[N+]=[N-])nc(NC(C)C)n1,inactive
12,O=P(O)(Oc1ccccc1)Oc1ccccc1,inactive
13,C=CCc1ccc(OC(=O)Cc2ccccc2)c(OC)c1,inactive
14,CC(C)(c1cc(Cl)c(O)c(Cl)c1)c1cc(Cl)c(O)c(Cl)c1,inactive
15,CC(C)CCCCCCCOP(=O)(Oc1ccccc1)Oc1ccccc1,inactive
16,O=[N+]([O-])C=Cc1ccccc1,inactive
17,ClCCCCCCCl,inactive
18,CN(C)C(=O)C(c1ccccc1)c1ccccc1,inactive
19,Nc1ccccc1,inactive
20,O=C1Nc2ccc(Cl)cc2C(c2ccccc2)=NC1O (stereo not given),inactive

row,Structure (SMILES),outcome
1,C=C(Cl)CCl,inactive
2,C=CC(=O)OC,inactive
3,CC1(C)CC(=O)CC(C)(C)N1[O],inactive
4,CN(C)N,inactive
5,C=CC(=O)OCC(CC)CCCC (stereo not given),inactive
6,O=C=Nc1ccccc1,inactive
7,ClCC(Cl)Cl,inactive
8,N#CCCCl,inactive
9,CC(C)c1ccc(O)cc1,inactive
10,CCCCCc1cc(O)cc(O)c1,inactive
11,CC(C)C(=O)Cl,inactive
12,Oc1ccc(Cl)cc1,inactive
13,Nc1ccccc1C(=O)Oc1ccc2ccccc2c1,inactive
14,N#Cc1cc(I)c(O)c(I)c1,inactive
15,CC(C)(O)C#N,inactive
16,CCC(Br)(CC)C(=O)NC(N)=O,inactive
17,CCOP(O)OCC,inactive
18,CC(C)COP(=O)(OCC(C)C)OCC(C)C,inactive
19,CCC(C)c1cc(C(C)(C)C)cc(-n2nc3ccccc3n2)c1O (stereo not given),inactive
20,Nc1ccc([N+](=O)[O-])cc1N,inactive
